From PubChem BioAssay
“And” between values parts separate entries of the source, which are not always exact repeats. Equal entries are not always repeated. Results filed as inconclusive are left out. The source made the active and inactive calls.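 The calls were made as follows, unless noted: active = normalized viability below 100% at a tested concentration; inactive = the rest.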

How the values were obtained:
[1] = growth inhibition of DIPG glioma cells, dose response, cell-based, SU-DIPG-XIII, MIPE4.0, CellTiter-Glo, qHTS (AID 1347061; cut-off not given, nearly all actives have AC50 up to about 37 µM;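 also: cells exposed to compound for 48 hours before readout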); conditions: SU-DIPG-XIII viability, CellTiter-Glo ATP luminescence
[2] = SU-DIPG-VI glioma cell viability, MIPE4.0 library, CellTiter-Glo luminescence, qHTS (AID 1347066; cut-off not given, nearly all actives have AC50 up to about 30 µM;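 also: cells exposed to compound for 48 hours before readout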); conditions: CellTiter-Glo ATP luminescence
[3] = SU-DIPG-XXV glioma cell viability, MIPE5.0 library, qHTS (AID 1347068; cut-off not given, nearly all actives have IC50 up to about 30 µM)
[4] = sensitizers of A549 cells to miR-34 induction, primary screen, imaging, A549 dox-inducible miR-34, nuclei and caspase counts (AID 1347080;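 active = compounds whose cell count with miR-34 switched on is under 0.7 times the count with it off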); conditions: A549 miR-34 inducible, Hoechst nuclei count, 48 h
[5] = modifiers of HSF1 nuclear foci, imaging, Selleck Cancer Library (AID 1347162; in the data active = plate-normalised HSF1 focus index below about 0.46); conditions: human cells, at 10 µM; SSMD: measured here: HSF1 foci SSMD mean; cell count: measured here: cell number; plate-normalised HSF1 focus index: stronger effect = lower value
[6] = survival rescue of mitochondrial mutant cells in low glucose, primary screen, MELAS cybrids, Rieske KO mouse fibroblasts, CellTiter-Glo (AID 1508586;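 active = mean z-score across replicates of 1.96 or higher in either the MELAS or the Rieske mutant cell line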;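 also: z relative to plate mean and SD of compound and empty wells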)
[7] = ovarian cancer cell viability with rucaparib, profiling panel, oncology-focused library, rucaparib conditional (AID 1508598); conditions: patient-derived ovarian cancer cells, CellTiter-Glo viability, 144 h, stronger effect = lower value
[8] = LFS_MB_P medulloblastoma growth inhibition, cell-based, chromothripsis tumors, cisplatin or BGB combos (AID 1671449; in the data active = inhibition above about 80%;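 also: cells exposed for 96 hours; 0% = vehicle DMSO and 100% = killing by high DMSO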); conditions: LFS_MB_P medulloblastoma cells
[9] = HDN33 neuroblastoma growth inhibition, cell-based, chromothripsis tumors, cisplatin or BGB combos (AID 1671450; in the data active = inhibition above about 80%;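 also: cells exposed to compound for four days; 0% = vehicle DMSO and 100% = cell killing by high DMSO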); conditions: HDN33 neuroblastoma cells, stronger effect = higher value
[10] = ICB984 medulloblastoma cell growth inhibition, synergistic combos for chromothripsis tumors, cisplatin or BGB combos (AID 1671451; call rule not given here;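 also: cells exposed for 96 hours before readout; 0% = vehicle DMSO and 100% = killing by high DMSO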); conditions: ICB984 medulloblastoma cells, drug combinations, stronger effect = higher value
[11] = HTB85 osteosarcoma cell growth inhibition, synergistic combos for chromothripsis tumors, BGB or cisplatin IC20 combos (AID 1671453; in the data active = inhibition above about 80%;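 also: cells exposed for 96 hours before readout; 0% = vehicle DMSO and 100% = high DMSO killing control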); conditions: HTB85 osteosarcoma cells, drug combinations, stronger effect = higher value
[12] = MDA-MB-436 breast carcinoma cell growth inhibition, synergistic combos for chromothripsis tumors, BGB or cisplatin combos (AID 1671458; call rule not given here;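 also: cells exposed for 96 hours; 0% = vehicle DMSO and 100% = killing by high DMSO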); conditions: MDA-MB-436 breast carcinoma growth inhibition, drug combinations, stronger effect = higher value
[13] = growth inhibition of BT084 medulloblastoma cells, cell-based, ICGC_MB145, cisplatin and BGB IC40 combos (AID 1671461; in the data active = inhibition above about 80%;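 also: cells exposed to drugs for 96 hours; 0% = vehicle DMSO and 100% = high DMSO full killing control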); conditions: drug combinations, stronger effect = higher value
[14] = growth inhibition of RCMB18 medulloblastoma cells, cell-based, cisplatin and BGB IC40 combos (AID 1671462; in the data active = inhibition above about 80%;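 also: cells exposed to compound for four days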); conditions: stronger effect = higher value
[15] = growth inhibition of CRL1545 osteosarcoma cells, cell-based, cisplatin and BGB IC20 combos (AID 1671464; in the data active = inhibition above about 80%;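 also: cells exposed to compound for 96 hours before readout; 0% = vehicle DMSO and 100% = high DMSO killing control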); conditions: stronger effect = higher value
[16] = measured here: with BGB IC20 combination, at 0.5 µM
[17] = measured here: with cisplatin IC20 combination, at 0.5 µM

CN(C)Cc1ccc(-c2nc3cccc4c3n2CCNC4=O)cc1
AC50 [1]: 18.7 µM (active) | outcome [2]: inactive | outcome [3]: inactive | fold change ([4]; stronger effect = lower value, cell number ratio, induced over uninduced): 0.89 (inactive) | fold change ([4]; measured here: relative caspase fold change +Dox/-Dox): 1.02 | cell count ([4]; measured here: total cells with miR-34 induction, stronger effect = lower value): 6740 | cell count ([4]; measured here: total cells without miR-34 induction): 7560 | SSMD [5]: -0.246 | cell count [5]: 7430 | plate-normalised HSF1 focus index [5]: 0.994 (inactive) | z-score ([6]; MELAS cybrid survival, CellTiter-Glo 48 h, stronger effect = higher value): -0.319 (inactive) | z-score ([6]; Rieske KO mouse fibroblast survival, CellTiter-Glo 72 h): -0.0135 | viability ([7]; at 0.000305 µM, OCI-C5x cells, with rucaparib 10 µM, 100% = cells with rucaparib alone): 114% (inactive) | viability ([7]; at 0.000305 µM, OCI-C5x cells, without rucaparib): 127% (inactive) | viability ([7]; at 0.000305 µM, OCI-P5x cells, with rucaparib 20 µM, 100% = cells with rucaparib alone): 98.3% (active) | viability ([7]; at 0.000305 µM, OCI-P5x cells, without rucaparib): 118% (inactive) | viability ([7]; at 0.00122 µM, OCI-C5x cells, with rucaparib 10 µM, 100% = cells with rucaparib alone): 111% (inactive) | viability ([7]; at 0.00122 µM, OCI-C5x cells, without rucaparib): 142% (inactive) | viability ([7]; at 0.00122 µM, OCI-P5x cells, with rucaparib 20 µM, 100% = cells with rucaparib alone): 98.2% (active) | viability ([7]; at 0.00122 µM, OCI-P5x cells, without rucaparib): 119% (inactive) | viability ([7]; at 0.00488 µM, OCI-C5x cells, with rucaparib 10 µM, 100% = cells with rucaparib alone): 109% (inactive) | viability ([7]; at 0.00488 µM, OCI-C5x cells, without rucaparib): 121% (inactive) | viability ([7]; at 0.00488 µM, OCI-P5x cells, with rucaparib 20 µM, 100% = cells with rucaparib alone): 102% (inactive) | viability ([7]; at 0.00488 µM, OCI-P5x cells, without rucaparib): 115% (inactive) | viability ([7]; at 0.0195 µM, OCI-C5x cells, with rucaparib 10 µM, 100% = cells with rucaparib alone): 110% (inactive) | viability ([7]; at 0.0195 µM, OCI-C5x cells, without rucaparib): 128% (inactive) | viability ([7]; at 0.0195 µM, OCI-P5x cells, with rucaparib 20 µM, 100% = cells with rucaparib alone): 97% (active) | viability ([7]; at 0.0195 µM, OCI-P5x cells, without rucaparib): 111% (inactive) | viability ([7]; at 0.0781 µM, OCI-C5x cells, with rucaparib 10 µM, 100% = cells with rucaparib alone): 112% (inactive) | viability ([7]; at 0.0781 µM, OCI-C5x cells, without rucaparib): 136% (inactive) | viability ([7]; at 0.0781 µM, OCI-P5x cells, with rucaparib 20 µM, 100% = cells with rucaparib alone): 89.9% (active) | viability ([7]; at 0.0781 µM, OCI-P5x cells, without rucaparib): 107% (inactive) | viability ([7]; at 0.313 µM, OCI-C5x cells, with rucaparib 10 µM, 100% = cells with rucaparib alone): 117% (inactive) | viability ([7]; at 0.313 µM, OCI-C5x cells, without rucaparib): 118% (inactive) | viability ([7]; at 0.313 µM, OCI-P5x cells, with rucaparib 20 µM, 100% = cells with rucaparib alone): 88.6% (active) | viability ([7]; at 0.313 µM, OCI-P5x cells, without rucaparib): 101% (inactive) | viability ([7]; at 1.25 µM, OCI-C5x cells, with rucaparib 10 µM, 100% = cells with rucaparib alone): 109% (inactive) | viability ([7]; at 1.25 µM, OCI-C5x cells, without rucaparib): 121% (inactive) | viability ([7]; at 1.25 µM, OCI-P5x cells, with rucaparib 20 µM, 100% = cells with rucaparib alone): 88.7% (active) | viability ([7]; at 1.25 µM, OCI-P5x cells, without rucaparib): 92.1% (active) | viability ([7]; at 5 µM, OCI-C5x cells, with rucaparib 10 µM, 100% = cells with rucaparib alone): 120% (inactive) | viability ([7]; at 5 µM, OCI-C5x cells, without rucaparib): 114% (inactive) | viability ([7]; at 5 µM, OCI-P5x cells, with rucaparib 20 µM, 100% = cells with rucaparib alone): 78.4% (active) | viability ([7]; at 5 µM, OCI-P5x cells, without rucaparib): 83.9% (active) | inhibition ([8]; at 0.5 µM, stronger effect = higher value): -24.1% (inactive) and -21.5% (inactive) | inhibition ([8]; measured here: combination with BGB IC20, at 0.005 µM): -9.73% and -22% | inhibition ([8]; measured here: combination with BGB IC40, at 0.005 µM): 64% and -31.1% | inhibition ([8]; measured here: combination with BGB IC40, at 0.05 µM): -13% and -56% | inhibition ([8]; measured here: combination with cisplatin, at 0.5 µM, stronger effect = higher value): -37.5% and -16.8% | inhibition ([8]; measured here: combination with cisplatin, at 5 µM, stronger effect = higher value): -29.7% and -74.4% | inhibition ([9]; BGB combo, at 5 µM): -26.8% and -18.6% | inhibition ([9]; at 0.5 µM): -1.23% (inactive) and -27.1% (inactive) | inhibition ([9]; cisplatin combo, at 5 µM): 6.93% and -10.3% | inhibition [9, 16]: -13.1% and -21.5% | inhibition [9, 17]: 15.7% and -26.9% | inhibition ([9]; single agent, at 5 µM): -4.63% and 68.3% | inhibition ([10]; BGB IC20 combo, at 0.005 µM): -1.21% and 16.5% | inhibition ([10]; BGB IC40 combo, at 0.005 µM): -19.6% and -25.1% | inhibition ([10]; BGB IC40 combo, at 0.05 µM): -33.7% and -42.1% | inhibition ([10]; at 0.5 µM): -15.4% (inactive) and -23.9% (inactive) | inhibition ([10]; cisplatin combo, at 0.05 µM): -40.7% and -47.2% | inhibition ([10]; cisplatin combo, at 0.5 µM): -18.6% | inhibition ([10]; cisplatin combo, at 5 µM): -4.49% and -37.9% | inhibition ([10]; measured here: 5 uM single agent, at 5 µM): -23% and -7.92% | inhibition ([11]; at 0.5 µM): 17.4% (inactive) and -2.96% (inactive) | inhibition ([11]; measured here: with BGB IC20, at 0.5 µM): 58.8% and -16.5% | inhibition ([11]; measured here: with BGB IC20, at 5 µM): 10.8% and 1.62% | inhibition ([11]; measured here: with cisplatin IC20, at 0.5 µM): -2.97% and 1.8% | inhibition ([11]; measured here: with cisplatin IC20, at 5 µM): 2.38% and -10.9% | inhibition ([11]; single agent, at 5 µM): 7.8% and -6.63% | inhibition ([12]; at 0.5 µM): -0.12% (inactive) and 3.53% (inactive) | inhibition ([12]; measured here: BGB combination, at 0.5 µM): -12.4% and -11.3% | inhibition ([12]; measured here: BGB combination, at 5 µM): -14% and -5.01% | inhibition ([12]; measured here: cisplatin combination, at 0.5 µM): 2.29% and 7.08% | inhibition ([12]; measured here: cisplatin combination, at 5 µM): -4.32% and 2.44% | inhibition ([13]; at 0.5 µM): -6.05% (inactive) and -22.2% (inactive) | inhibition ([13]; cisplatin combination, at 0.5 µM): -18.4% and -65.7% | inhibition ([13]; cisplatin combination, at 5 µM): -58.6% and -32.7% | inhibition ([13]; measured here: BGB IC40 combination 0.05 uM, at 0.05 µM): -19.6% and 43.4% | inhibition ([13]; single agent, at 5 µM): -6.92% and -7.26% | inhibition ([14]; at 0.5 µM): -9.62% (inactive) and -41.4% (inactive) | inhibition ([14]; cisplatin combo, at 5 µM): -40.6% and -33.3% | inhibition ([14]; measured here: BGB IC40 combination, at 0.05 µM): -1.87% and -3.35% | inhibition ([14]; measured here: combination with cisplatin, at 0.5 µM): -15.6% and -104% | inhibition ([14]; single agent, at 5 µM): -19.5% and -24.5% | inhibition ([15]; at 0.5 µM): 4.03% (inactive) and 11.8% (inactive) | inhibition [15, 16]: -8.48% and 3.96% | inhibition [15, 17]: 8.84% and 14.3% | inhibition ([15]; single agent, at 0.05 µM): 17.2% and 13.3% | inhibition ([15]; single agent, at 5 µM): -17.9% and -17.8%
